The source of these data is PubChem BioAssay (NCI).

Compounds without any hit were thinned out: in the full panel of roughly 83,000, 20% have a hit.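 Compound tested at a single concentration for 48 hours in 96-well plates; a percent growth value below 10 was scored as active.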 Unmarked numbers belong to inactive results. Calls of active or inactive are those of the source.

What all share (assay): NCI-60 one-dose screen, 48 h (100 = growth as untreated, 0 = no growth, -100 = all killed)
In one test the test system is HCT-15 colon. The following applies: 10 µM unless noted.
The next test deals with HT29 colon. The following applies: 10 µM unless noted.
Another test relates to SNB-75 CNS. The following applies: 10 µM unless noted.
The next test concerns SNB-19 CNS. The following applies: 10 µM unless noted.
The next test has as its system U251 CNS. The following applies: 10 µM unless noted.
The subject of the next test is PC-3 prostate. The following applies: 10 µM unless noted.
The test system of the next test is SK-MEL-5 melanoma. The following applies: 10 µM unless noted.
The test system of another test is UACC-62 melanoma. The following applies: 10 µM unless noted.
The next test concerns LOX IMVI melanoma. The following applies: 10 µM unless noted.
The subject of the next test is SK-MEL-28 melanoma. The following applies: 10 µM unless noted.
The next test relates to SK-MEL-2 melanoma. The following applies: 10 µM unless noted.
The next test deals with EKVX NSCLC. The following applies: 10 µM unless noted.
Another test relates to SN12C renal. The following applies: 10 µM unless noted.
For the next test, the system named is UO-31 renal. The following applies: 10 µM unless noted.
Another test has as its system TK-10 renal. The following applies: 10 µM unless noted.
The test system of another test is ACHN renal. The following applies: 10 µM unless noted.
The next test relates to CAKI-1 renal. The following applies: 10 µM unless noted.
In another test the test system is A498 renal. The following applies: 10 µM.
The test system of another test is HL-60(TB) leukemia. The following applies: 10 µM unless noted.
Another test relates to CCRF-CEM leukemia. The following applies: 10 µM unless noted.

`CC12CC=CCC1CCC1C2CCC2(C)C(c3ccc(=O)oc3)CCC12O` (stereo not given): the growth in the test on HCT-15 colon was -66.3% (active); in the test with HT29 colon, -44.7% (active); with SNB-75 CNS it was -61.7% (active); in the test with SNB-19 CNS it was -98.3% (active); with U251 CNS it was -73.3% (active); in the test with PC-3 prostate, -6.92% (active). Besides, the growth was -47.5% (active) in the test on SK-MEL-5 melanoma; -72.9% (active) with UACC-62 melanoma; -78% (active) in the test on LOX IMVI melanoma; -33.8% (active) with SK-MEL-28 melanoma; -33.6% (active) with SK-MEL-2 melanoma; -85.1% (active) in the test with EKVX NSCLC. For the same molecule, the growth in the test on SN12C renal was -13.1% (active); in the test on UO-31 renal it was -91.4% (active); in the test with TK-10 renal it was -62.2% (active); in the test with ACHN renal, -90% (active); with CAKI-1 renal it was -57% (active); in the test with A498 renal, -22.7% (active). The growth in the test with HL-60(TB) leukemia was -14% (active); with CCRF-CEM leukemia it was 1.08% (active).
`C[C@@]12CC[C@@H](O)C[C@@H]1CC[C@H]1[C@H]2CC[C@@]2(C)[C@H](c3ccc(=O)oc3)CC[C@@]12O`: the growth was -79.7% (active) in the test with HCT-15 colon; -67.5% (active) in the test on HT29 colon; -85% (active) in the test on SNB-75 CNS; -99.8% (active) with SNB-19 CNS; -81.3% (active) in the test on U251 CNS; -22.5% (active) in the test with PC-3 prostate. Besides, the growth in the test on SK-MEL-5 melanoma was -68.6% (active); with UACC-62 melanoma it was -71% (active); in the test on LOX IMVI melanoma, -74.9% (active); with SK-MEL-28 melanoma, -43% (active); in the test with SK-MEL-2 melanoma, -29.7% (active); in the test with EKVX NSCLC it was -86.4% (active). The growth with SN12C renal was -24.9% (active); in the test on UO-31 renal, -96.2% (active); in the test with TK-10 renal, -81.4% (active); in the test with ACHN renal, -90% (active); in the test on CAKI-1 renal it was -83.5% (active); with A498 renal, -29.9% (active). Besides, the values for the growth in the test on HL-60(TB) leukemia and in the test on CCRF-CEM leukemia were -30.6% (active) and -9% (active), respectively.
Regarding `COc1cc2c(cc1OCCCCn1c(-c3cccs3)nc3ccccc31)N=C[C@@H]1CCCN1C2=O`, the growth in the test on HCT-15 colon is -11.9% (active); in the test with HT29 colon, 2.34% (active); in the test with SNB-75 CNS it was -65.4% (active); with SNB-19 CNS, 10.5%; with U251 CNS, -2.52% (active); in the test on PC-3 prostate, -4.05% (active). In addition, the growth with SK-MEL-5 melanoma was -80% (active); in the test with UACC-62 melanoma, -91.1% (active); in the test on LOX IMVI melanoma, -48.9% (active); in the test on SK-MEL-28 melanoma it was -37.4% (active); with SK-MEL-2 melanoma, -52.4% (active); in the test with EKVX NSCLC, 4.43% (active). Also, the growth in the test on SN12C renal was 2.49% (active); with UO-31 renal, -58.3% (active); with TK-10 renal, -22.8% (active); with ACHN renal, -10% (active); in the test with CAKI-1 renal, -22% (active); with A498 renal, -53.9% (active). For the same molecule, the growth in the test on HL-60(TB) leukemia was -18.7% (active); with CCRF-CEM leukemia it was -25.7% (active).
Turning to `C[CH2][Sn]([Cl])([Cl])[CH2]C.Oc1ccccc1C=NCCN=Cc1ccccc1O`, the growth in the test with HCT-15 colon was 104%; in the test with HT29 colon it was 108%; with SNB-75 CNS it was 121%; in the test on SNB-19 CNS, 106%; in the test on U251 CNS it was 93.5%; in the test with PC-3 prostate, 89.8%. The growth was 99.5% in the test with SK-MEL-5 melanoma; 93.8% in the test with UACC-62 melanoma; 72.2% with LOX IMVI melanoma; 124% in the test on SK-MEL-28 melanoma; 116% with SK-MEL-2 melanoma; 96.9% with EKVX NSCLC. In addition, the growth is 101% with SN12C renal; 72.8% in the test with UO-31 renal; 117% in the test with TK-10 renal; 97.5% with ACHN renal; 86.5% in the test with CAKI-1 renal; 103% in the test with A498 renal. Further, the growth in the test on HL-60(TB) leukemia was 113%; in the test on CCRF-CEM leukemia it was 92.5%.
For the molecule `O=C(O)c1c(Cl)n(Cc2ccc(O)cc2)c2ccc(O)cc12`, the growth was 118% with HCT-15 colon; 110% with HT29 colon; 80.6% in the test with SNB-75 CNS; 106% in the test on SNB-19 CNS; 106% with U251 CNS; 72.4% with PC-3 prostate. Further, the growth with SK-MEL-5 melanoma was 85.8%; in the test on UACC-62 melanoma, 98.9%; in the test with LOX IMVI melanoma, 98.8%; in the test on SK-MEL-28 melanoma, 100%; with SK-MEL-2 melanoma, 81.6%; in the test on EKVX NSCLC, 112%. Further, the growth with SN12C renal is 102%; in the test with UO-31 renal it was 61.1%; in the test with TK-10 renal it was 137%; in the test with ACHN renal it was 112%; with CAKI-1 renal it was 95.2%; with A498 renal, 107%. The results for the growth in the test with HL-60(TB) leukemia and in the test on CCRF-CEM leukemia were 101% and 81.6%, respectively.
On to `Nc1ccc2c(c1)oc1ccccc12`, for which the growth with HCT-15 colon is 112%; in the test with HT29 colon, 92.2%; in the test with SNB-75 CNS, 81.1%; with SNB-19 CNS, 110%; with U251 CNS, 94.4%; in the test on PC-3 prostate it was 82.6%. The growth in the test on SK-MEL-5 melanoma is 104%; with UACC-62 melanoma it was 94.9%; with LOX IMVI melanoma, 109%; in the test with SK-MEL-28 melanoma, 104%; with SK-MEL-2 melanoma, 102%; in the test with EKVX NSCLC it was 83.5%. The growth in the test on SN12C renal was 94.6%; with UO-31 renal it was 69.3%; in the test on TK-10 renal it was 135%; in the test on ACHN renal it was 102%; with CAKI-1 renal it was 82.5%; in the test on A498 renal, 103%. Moreover, the growth in the test on HL-60(TB) leukemia was 78.3%; in the test with CCRF-CEM leukemia it was 55.6%.
As to `COC1CC2c3ccccc3C1C(C)=[N+]2C` (stereo not given), the growth with HCT-15 colon is 101%; with HT29 colon, 96.6%; in the test on SNB-75 CNS it was 71.7%; in the test with SNB-19 CNS, 100%; in the test with U251 CNS it was 99.1%; with PC-3 prostate it was 84.8%. Also, the growth in the test on SK-MEL-5 melanoma is 106%; in the test on UACC-62 melanoma, 91.8%; in the test on LOX IMVI melanoma, 94.7%; with SK-MEL-28 melanoma it was 145%; in the test with SK-MEL-2 melanoma, 91.8%; in the test with EKVX NSCLC, 97.4%. Besides, the growth was 94.1% in the test on SN12C renal; 94% in the test with UO-31 renal; 98.8% in the test on TK-10 renal; 99.3% with ACHN renal; 69.3% with CAKI-1 renal; 80.8% in the test with A498 renal. The growth in the test with HL-60(TB) leukemia was 113%; in the test on CCRF-CEM leukemia, 76.7%.
Take `CC12CCC=CC1CCC1C2CCC2(C)C(c3ccc(=O)oc3)CCC12O` (stereo not given): the growth with HCT-15 colon is -71.7% (active); in the test with HT29 colon it was -66.5% (active); with SNB-75 CNS, -56.7% (active); with SNB-19 CNS, -99.9% (active); with U251 CNS, -77.2% (active); in the test on PC-3 prostate, -19.6% (active). Besides, the growth in the test on SK-MEL-5 melanoma was -56.6% (active); with UACC-62 melanoma, -65.4% (active); in the test with LOX IMVI melanoma, -83.8% (active); in the test with SK-MEL-28 melanoma, -31.1% (active); in the test with SK-MEL-2 melanoma it was -34.4% (active); with EKVX NSCLC it was -90.1% (active). The growth with SN12C renal was -18.8% (active); in the test on UO-31 renal, -94.5% (active); in the test with TK-10 renal, -69.8% (active); with ACHN renal, -89.9% (active); with CAKI-1 renal, -61.3% (active); with A498 renal, -19.9% (active). Further, the growth in the test with HL-60(TB) leukemia is -28% (active); in the test with CCRF-CEM leukemia, -16.6% (active).
